Among the test systems are SK-MEL-2 melanoma; EKVX NSCLC; SN12C renal; UO-31 renal; TK-10 renal; ACHN renal; CAKI-1 renal; A498 renal; CCRF-CEM leukemia; MOLT-4 leukemia.
Common to all, as to assay: NCI-60 one-dose screen, 48 h (100 = growth as untreated, 0 = no growth, -100 = all killed)
What all share (details): 10 µM unless noted

Compounds without any hit were thinned out: in the full panel of roughly 83,000, 20% have a hit.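 96-well plates, one dose, 48 hours. Percent growth reported; active if below 10.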 Unmarked numbers belong to inactive results. Active and inactive are the calls of the source.

As for `C#CC#CC#CC#CC#CC#CC#CC#CCC1OC[C@H](COC(=O)O[C@@H](C(=O)O[C@H]2C[C@@]3(O)[C@@H](OC(=O)c4ccccc4)[C@@H]4[C@]5(OC(C)=O)CO[C@@H]5C[C@H](O)[C@@]4(C)C(=O)[C@H](OC(C)=O)C(=C2C)C3(C)C)[C@@H](NC(=O)c2ccccc2)c2ccccc2)O1` (stereo not given in full), the growth was 36.2% with SK-MEL-2 melanoma; 60.2% in the test with EKVX NSCLC; 31.2% in the test on SN12C renal; 95.1% in the test with UO-31 renal; 84.9% in the test with TK-10 renal; 69.8% in the test on ACHN renal. For the same compound, the growth is 59.5% in the test on CAKI-1 renal, -1.18% (active) in the test on A498 renal, 15.1% in the test on CCRF-CEM leukemia and 28.5% in the test with MOLT-4 leukemia.

For the compound `Cn1cc(-c2csc(-c3cn(CCCN4CCOCC4)c4ccccc34)n2)c2cccnc21`, the growth in the test with SK-MEL-2 melanoma is 91.8%; in the test with EKVX NSCLC it was 86.7%; in the test on SN12C renal it was 87.2%; in the test on UO-31 renal, 71%; in the test with TK-10 renal, 86.9%; in the test on ACHN renal, 93.7%. In addition, the growth was 92% with CAKI-1 renal, 55.2% in the test with A498 renal, 62% with CCRF-CEM leukemia and 59.7% with MOLT-4 leukemia.

For the compound `CCN(CC)CCN1C(=O)c2c(c(C)c3c(oc4ccc(O)cc43)c2C)C1=O`, the growth with SK-MEL-2 melanoma was 89%; in the test on EKVX NSCLC, 83.2%; in the test on SN12C renal, -41.9% (active); in the test with UO-31 renal it was -92.4% (active); in the test with TK-10 renal, -13.9% (active); with ACHN renal, -80.4% (active). The growth with CAKI-1 renal is -6.73% (active); in the test with A498 renal, 91.7%; in the test on CCRF-CEM leukemia, -14.7% (active); with MOLT-4 leukemia it was 10.2%.

As to `CCS/C(Nc1ccccc1)=C(\C#N)C(=O)Nc1ccc(OC)cc1`, the growth in the test with SK-MEL-2 melanoma was -0.335% (active); with EKVX NSCLC, 52.4%; in the test on SN12C renal, 37.8%; in the test with UO-31 renal it was 50%; in the test on TK-10 renal, 47.7%; in the test on ACHN renal it was 51.9%. Moreover, the growth with CAKI-1 renal is 40.4%; in the test with A498 renal, 22.7%; with CCRF-CEM leukemia, 8.29% (active); with MOLT-4 leukemia, 10.1%.

Regarding `CN(C)CCCC1(c2ccc(F)cc2)OCc2cc(-c3ccc4cc[nH]c4c3)ccc21` (stereo not given), the growth in the test on SK-MEL-2 melanoma is 87.6%; with EKVX NSCLC, 61.6%; with SN12C renal, 58.6%; in the test with UO-31 renal, 30.2%; in the test with TK-10 renal, 92.9%; in the test with ACHN renal, 36.2%. In addition, the growth with CAKI-1 renal is 30.4%; in the test on A498 renal it was 81.5%; with CCRF-CEM leukemia, 33.2%; in the test with MOLT-4 leukemia it was -8.83% (active).

Consider `COC(=O)c1ccc(NC(=O)Nc2ccc(C(=O)OC)cc2)cc1`, for which the growth was 88% in the test on SK-MEL-2 melanoma; 118% in the test with EKVX NSCLC; 78.9% with SN12C renal; 96.9% in the test with UO-31 renal; 101% with TK-10 renal; 104% with ACHN renal. Also, the growth in the test on CAKI-1 renal was 124%; in the test on A498 renal it was 81.3%; in the test on CCRF-CEM leukemia, 90.8%; in the test on MOLT-4 leukemia, 79.9%.

Take `CC1=C(C(=O)Nc2nc(-c3ccc(Cl)cc3)cs2)[C@H](c2ccc(O)cc2)NC(=O)N1`: the growth in the test with SK-MEL-2 melanoma is 106%; with EKVX NSCLC it was 94.1%; in the test on SN12C renal, 107%; in the test on UO-31 renal, 78.3%; in the test with TK-10 renal, 103%; in the test on ACHN renal it was 105%. The growth in the test with CAKI-1 renal is 91%; in the test with A498 renal, 99.4%; with CCRF-CEM leukemia it was 116%; in the test on MOLT-4 leukemia, 94.2%.

As for `NC1=Nc2cc(OCCCCN3Cc4ccccc4C3)c(OCC3CC3)cc2C12CCCC2`, the growth in the test on SK-MEL-2 melanoma was 12.5%; in the test with EKVX NSCLC, 64.7%; in the test with SN12C renal, 66.5%; in the test on UO-31 renal it was 43.2%; in the test on TK-10 renal it was 87.1%; in the test with ACHN renal it was 65.7%. In addition, the growth is 1.68% (active) in the test with CAKI-1 renal, -0.354% (active) with A498 renal, 37.7% with CCRF-CEM leukemia and 29.9% with MOLT-4 leukemia.

For `CCN1C(=O)N(CC)C2C1NN=c1s/c(=C3\C(=O)N(CCC(C)C)c4ccccc43)c(=O)n12` (stereo not given), the growth in the test on SK-MEL-2 melanoma is 60.8%; in the test with EKVX NSCLC it was 48.2%; in the test with SN12C renal, 25.2%; in the test on UO-31 renal, 29.5%; in the test on TK-10 renal, 79.8%; in the test on ACHN renal, 30.7%. In addition, the growth in the test on CAKI-1 renal is 29.9%; in the test on A498 renal it was -1.36% (active); with CCRF-CEM leukemia, 13.7%; in the test with MOLT-4 leukemia it was 20.7%.

In the case of `O=C(NC(Cc1nnc2n(Cc3ccccc3)c(=O)c3c4c(sc3n12)CCCC4)c1ccccc1)c1ccccc1` (stereo not given), the growth was 108% with SK-MEL-2 melanoma; 99.3% in the test with EKVX NSCLC; 119% with SN12C renal; 65% with UO-31 renal; 119% in the test on TK-10 renal; 127% with ACHN renal. Also, the growth is 101% in the test with CAKI-1 renal, 109% with A498 renal, 61.9% with CCRF-CEM leukemia and 61.2% with MOLT-4 leukemia.

Take `O=C(c1c[nH]c2ccccc12)c1n[nH]c(=S)n1-c1cccc(Br)c1`: the growth in the test on SK-MEL-2 melanoma was 85.9%; with EKVX NSCLC, 70.9%; in the test on SN12C renal it was 96.3%; in the test on UO-31 renal it was 86.6%; in the test with TK-10 renal it was 106%; in the test with ACHN renal it was 100%. Besides, the growth in the test with CAKI-1 renal is 77.2%; with A498 renal it was 118%; in the test with CCRF-CEM leukemia, 90.6%; with MOLT-4 leukemia it was 90.2%.

For the compound `Cc1ccnc(Nc2ccc([N+](=O)[O-])c(NCCN3CCOCC3)n2)c1`, the growth was 51.5% with SK-MEL-2 melanoma; 96.4% in the test on EKVX NSCLC; 36.6% with SN12C renal; 34.2% with UO-31 renal; 79.4% in the test with TK-10 renal; 38.6% in the test with ACHN renal. Moreover, the growth was 65.6% in the test with CAKI-1 renal, 24.9% with A498 renal, 7.5% (active) with CCRF-CEM leukemia and 11.7% with MOLT-4 leukemia.

As to `CCCCCCCC/C=C\CCCCCCCCOc1ccc(CC(=O)NCC[N+]2(C)CCOCC2)cc1`, the growth in the test with SK-MEL-2 melanoma is 112%; with EKVX NSCLC it was 91.2%; in the test with SN12C renal, 64.1%; with UO-31 renal, 93.5%; with TK-10 renal, 44.7%; in the test with ACHN renal, 82.9%. In addition, the growth in the test on CAKI-1 renal was 53.5%; in the test on A498 renal, 91.8%; in the test on CCRF-CEM leukemia, 53%; with MOLT-4 leukemia, 79.9%.

Consider `N#CC1CCc2c(c(-c3ccc4nc(N)sc4c3)nc3ccc4[nH]ncc4c23)C1` (stereo not given), for which the growth with SK-MEL-2 melanoma is 51.7%; in the test on EKVX NSCLC, 64.8%; with SN12C renal it was 62.5%; with UO-31 renal, 31.2%; in the test with TK-10 renal, 41.6%; in the test with ACHN renal, 29.6%. Moreover, the growth in the test with CAKI-1 renal is 11.3%; in the test on A498 renal, -3.66% (active); in the test with CCRF-CEM leukemia, 42.6%; with MOLT-4 leukemia, 17.2%.

On to `Cc1n[nH]c2ccc(Br)cc2c1=O`, for which the growth was 99.4% in the test with SK-MEL-2 melanoma; 110% in the test on EKVX NSCLC; 106% in the test with SN12C renal; 75.8% in the test on UO-31 renal; 104% in the test on TK-10 renal; 100% in the test on ACHN renal. The growth was 103% with CAKI-1 renal, 83.7% in the test with A498 renal, 89.2% in the test with CCRF-CEM leukemia and 92.8% in the test on MOLT-4 leukemia.

On to `COc1cccc(CCNc2ncnc3c2ncn3Cc2nnc3c4ccccc4c(Cl)nn23)c1`, for which the growth is 20.2% in the test on SK-MEL-2 melanoma; 73.9% with EKVX NSCLC; 46.9% in the test on SN12C renal; 25.2% with UO-31 renal; 67.4% in the test on TK-10 renal; 24.9% with ACHN renal. For the same compound, the growth in the test on CAKI-1 renal is 18.3%; in the test with A498 renal, 83.4%; in the test on CCRF-CEM leukemia, 34%; with MOLT-4 leukemia it was 20.8%.

As to `N[C@H]1CCC[C@@H]1NCCCCN1C(=O)c2cccc3cc([N+](=O)[O-])cc(c23)C1=O`, the growth was 84.2% with SK-MEL-2 melanoma; 73.2% with EKVX NSCLC; 29.7% in the test with SN12C renal; 66% with UO-31 renal; 44.5% with TK-10 renal; 22.4% in the test on ACHN renal. Further, the growth is 94.3% with CAKI-1 renal, 62.6% with A498 renal, 2.24% (active) in the test with CCRF-CEM leukemia and 0.264% (active) in the test on MOLT-4 leukemia.

`Cc1ccc(-c2nc(/C=C3/C(=O)Nc4ccc(F)cc43)c3ccccn23)cc1`: the growth in the test with SK-MEL-2 melanoma was 31.9%; with EKVX NSCLC, 87.2%; with SN12C renal, 88.2%; in the test with UO-31 renal, 70.2%; with TK-10 renal, 89.2%; in the test on ACHN renal, -3.57% (active). Moreover, the growth in the test on CAKI-1 renal is 60.5%; in the test with A498 renal, 97.7%; with CCRF-CEM leukemia it was 77.4%; in the test on MOLT-4 leukemia it was 77.7%.

For `O=C(CSc1nnc(-c2cc(-c3ccccc3)nc3ccccc23)n1-c1ccccc1)Nc1ccc(C(=O)/C=C/c2ccc(Cl)cc2)cc1`, the growth is 112% in the test with SK-MEL-2 melanoma; 88.5% with EKVX NSCLC; 85.1% in the test with SN12C renal; 84.4% in the test on UO-31 renal; 110% in the test with TK-10 renal; 87.1% in the test with ACHN renal. The growth in the test on CAKI-1 renal was 81.5%; with A498 renal, 81.5%; in the test with CCRF-CEM leukemia, 72.2%; in the test on MOLT-4 leukemia, 68.6%.

For `Cc1ccc2c(=O)cc(C(=O)Nc3sc4c(c3C(=O)NCc3cccnc3)CCCC4)oc2c1C`, the growth in the test with SK-MEL-2 melanoma is 109%; in the test with EKVX NSCLC, 103%; with SN12C renal it was 95.3%; with UO-31 renal, 78.5%; with TK-10 renal it was 116%; with ACHN renal, 96.8%. Also, the growth in the test with CAKI-1 renal is 90.6%; in the test on A498 renal it was 89.1%; in the test with CCRF-CEM leukemia it was 93%; with MOLT-4 leukemia it was 90.3%.

Consider `CCOc1ccc(-n2nc(C(=O)NCc3ccccc3OC)nc2-c2cc(OC)c(OC)c(OC)c2)cc1`, for which the growth with SK-MEL-2 melanoma is 41.5%; in the test on EKVX NSCLC, 41.3%; with SN12C renal, 39.7%; with UO-31 renal it was -2.66% (active); in the test with TK-10 renal it was 46.5%; with ACHN renal it was 19.6%. Further, the growth was 25.9% in the test with CAKI-1 renal, 30% in the test with A498 renal, 39.7% in the test with CCRF-CEM leukemia and 0.381% (active) with MOLT-4 leukemia.

The values above are taken from PubChem BioAssay (NCI).
